# PubChem BioAssay
# Assay: inhibitors of PAF-induced NFkB signaling in CF airway cells, dose response, cell-based, uHTS hits, panel, cytotoxicity readout (AID 624344)
# Details: CF bronchial epithelial cells, PAF-induced NFkB reporter inhibition, with PAF, run 1; at 79 µM (top of the series) unless noted
row,Structure (SMILES),inhibition
1,COc1cc(NC(=O)c2cc3ccccc3cc2OC)ccc1NC(=O)c1cccs1,98.1%
2,COc1cccc(-c2ccc3ncnc(NCc4cc(C)cs4)c3c2)c1,106%
3,COc1ccc(-c2cn[nH]c2-c2ccc(OCc3ccccc3F)cc2O)cc1OC,113%
4,Clc1ccc(-c2csc3ncnc(N4CCc5ccccc5C4)c23)cc1,103%
5,O=C(NC1CCCC(C(F)(F)F)C1)c1ccc([N+](=O)[O-])o1 (stereo not given),97.5%
6,COc1cc2c(c(OC)c1OC)-c1ccc(NCc3ccccc3)c(=O)cc1C(NC(C)=O)CC2 (stereo not given),94.4%
7,CCOC(=O)[C@@H]1[C@H]2COc3ccc(Br)cc3[C@H]2N2C(=O)N(c3ccc(C)cc3)C(=O)[C@]12C,14.6%
8,CCc1ccc(Nc2n[n+](-c3ccccc3)c(-c3c(Cl)cccc3Cl)s2)cc1,116%
9,CCC(=NCCc1c(C)[nH]c2ccc(C)cc12)C1=C(O)CC(c2ccccc2)CC1=O (stereo not given),82.1%
10,CC(=O)N1CC(=O)N=C1SCC(=O)Nc1nc(C)c(-c2ccccc2)s1,62.6%
11,Cc1ccc(NS(=O)(=O)c2ccc(-c3cnc(C4CC4)o3)cc2)c(C)c1,104%
12,COCCCN=C1NN=C(c2cc(C)n(Cc3ccccc3Cl)c2C)CS1,88.6%
13,c1cc(-c2cnc3cccnn23)c2cccnc2c1,114%
14,CCNC(=O)C1(C)CCCN(Cc2ccc(-c3ccccc3)o2)C1 (stereo not given),94%
15,Cc1nc2sc(C(N)=O)c(N)c2c2c1CCCC2,116%
16,CC(C)n1c(SCc2ccccc2F)nc2c1c(=O)n(C)c(=O)n2C,96%
17,CN(Cc1ccccc1)c1ncnc(N)c1[N+](=O)[O-],115%
18,O=c1c(-c2c(O)cc(O)c3c2O[C@H](c2ccc(O)cc2)CC3)c(-c2ccc(O)cc2)oc2cc(O)cc(O)c12,105%
19,C=C(C)[C@@H]1CCC2(C(=O)O)CC[C@]3(C)[C@H](CC[C@@H]4[C@@]5(C)CCC(=O)C(C)(C)[C@@H]5CC[C@]43C)[C@@H]12 (stereo not given in full),86.7%
20,COc1ccc(OC)c(-c2nnc3n2N=C(c2ccc(OC)c(OC4CCCC4)c2)CS3)c1,103%

row,Structure (SMILES),inhibition
1,Clc1ccc(CSc2nnc(-c3ccncc3)o2)cc1,102%
2,O=C(Nc1ccccc1)c1cc2ccccc2c(=O)s1,50.8%
3,Cc1ccnc(NC(=O)CCCOc2cc(=O)n(C)c3ccccc23)c1,105%
4,Cc1ccc(C(C(=O)NCc2ccccc2)N(Cc2cccs2)C(=O)c2ccc3c(c2)OCCO3)cc1 (stereo not given),106%
5,COc1ccc(S(=O)(=O)N(C(C)=O)c2ccc(OC(C)=O)c3ccccc23)cc1[N+](=O)[O-],59.1%
6,COc1ccc(-n2cc(-c3ccccc3)c3c(N4CC(C)OC(C)C4)ncnc32)cc1 (stereo not given),102%
7,CC(C)C[C@@H](CN1CCCC1CN1C(=S)NC[C@@H]1Cc1ccc(O)cc1)N1C[C@H](Cc2ccc(O)cc2)N(CCc2ccccc2)C1=S (stereo not given in full),112%
8,CS(=O)(=O)Nc1ccc(-c2cnc3cccnn23)cc1,95.8%
9,O=C(/C=C/c1cccc([N+](=O)[O-])c1)NC(=S)Nc1ccc(CN2CCOCC2)cc1,100%
10,COc1ccc2ncn(-c3ccccc3)c2c1,104%
11,C/C(=N\Nc1cc(N2CCOCC2)ncn1)c1cccc([N+](=O)[O-])c1,115%
12,CCOc1ccc(C(C(=O)NCC2CCCO2)N(Cc2cccs2)C(=O)c2snc(C(N)=O)c2N)cc1 (stereo not given),99.5%
13,CC(=O)Nc1ccc(NC(=O)COC(=O)c2c3c(nc4ccccc24)CCN(Cc2ccccc2)C3)cc1,92.5%
14,COc1ccc(CNc2nn3c(-c4cccc(C(=O)N(C)C)c4)cnc3s2)cc1,113%
15,C=C1C(=O)OC2CC1C(O)CC(C)=CCCC(C)=CC(O)CC2C (stereo not given),103%
16,NC1(C(=O)O)CSSC1,112%
17,O=C(Nc1ccc(OCC(=O)N2CCOCC2)cc1)c1cncc(Br)c1,90.4%
18,COc1ccc(-c2cnc3c(NC=O)cc(-c4ccccc4OC)cn23)cc1OC,93.5%
19,O=C(Nc1ccc(Cl)cc1)c1nc[nH]c1C(=O)NCCCCNC(=O)c1[nH]cnc1C(=O)Nc1ccc(Cl)cc1,98.8%
20,CC1(O)CC(c2ccc(Cl)cc2)=NN1C(=O)c1ccc(Cl)cc1 (stereo not given),109%

# Assay: as above
# Details: CF bronchial epithelial cells, PAF-induced NFkB reporter inhibition, with PAF, run 2; at 79 µM (top of the series) unless noted
row,Structure (SMILES),inhibition
1,COc1cc(NC(=O)c2cc3ccccc3cc2OC)ccc1NC(=O)c1cccs1,107%
2,COc1cccc(-c2ccc3ncnc(NCc4cc(C)cs4)c3c2)c1,116%
3,COc1ccc(-c2cn[nH]c2-c2ccc(OCc3ccccc3F)cc2O)cc1OC,98.3%
4,Clc1ccc(-c2csc3ncnc(N4CCc5ccccc5C4)c23)cc1,112%
5,O=C(NC1CCCC(C(F)(F)F)C1)c1ccc([N+](=O)[O-])o1 (stereo not given),103%
6,COc1cc2c(c(OC)c1OC)-c1ccc(NCc3ccccc3)c(=O)cc1C(NC(C)=O)CC2 (stereo not given),112%
7,CCOC(=O)[C@@H]1[C@H]2COc3ccc(Br)cc3[C@H]2N2C(=O)N(c3ccc(C)cc3)C(=O)[C@]12C,35.9%
8,CCc1ccc(Nc2n[n+](-c3ccccc3)c(-c3c(Cl)cccc3Cl)s2)cc1,101%
9,CCC(=NCCc1c(C)[nH]c2ccc(C)cc12)C1=C(O)CC(c2ccccc2)CC1=O (stereo not given),92%
10,CC(=O)N1CC(=O)N=C1SCC(=O)Nc1nc(C)c(-c2ccccc2)s1,73.4%
11,Cc1ccc(NS(=O)(=O)c2ccc(-c3cnc(C4CC4)o3)cc2)c(C)c1,111%
12,COCCCN=C1NN=C(c2cc(C)n(Cc3ccccc3Cl)c2C)CS1,106%
13,c1cc(-c2cnc3cccnn23)c2cccnc2c1,105%
14,CCNC(=O)C1(C)CCCN(Cc2ccc(-c3ccccc3)o2)C1 (stereo not given),74.8%
15,Cc1nc2sc(C(N)=O)c(N)c2c2c1CCCC2,104%
16,CC(C)n1c(SCc2ccccc2F)nc2c1c(=O)n(C)c(=O)n2C,95.1%
17,CN(Cc1ccccc1)c1ncnc(N)c1[N+](=O)[O-],102%
18,O=c1c(-c2c(O)cc(O)c3c2O[C@H](c2ccc(O)cc2)CC3)c(-c2ccc(O)cc2)oc2cc(O)cc(O)c12,102%
19,C=C(C)[C@@H]1CCC2(C(=O)O)CC[C@]3(C)[C@H](CC[C@@H]4[C@@]5(C)CCC(=O)C(C)(C)[C@@H]5CC[C@]43C)[C@@H]12 (stereo not given in full),102%
20,COc1ccc(OC)c(-c2nnc3n2N=C(c2ccc(OC)c(OC4CCCC4)c2)CS3)c1,110%

row,Structure (SMILES),inhibition
1,Clc1ccc(CSc2nnc(-c3ccncc3)o2)cc1,83.7%
2,O=C(Nc1ccccc1)c1cc2ccccc2c(=O)s1,85.2%
3,Cc1ccnc(NC(=O)CCCOc2cc(=O)n(C)c3ccccc23)c1,112%
4,Cc1ccc(C(C(=O)NCc2ccccc2)N(Cc2cccs2)C(=O)c2ccc3c(c2)OCCO3)cc1 (stereo not given),98.3%
5,COc1ccc(S(=O)(=O)N(C(C)=O)c2ccc(OC(C)=O)c3ccccc23)cc1[N+](=O)[O-],99.4% [at 39.5 µM]
6,COc1ccc(-n2cc(-c3ccccc3)c3c(N4CC(C)OC(C)C4)ncnc32)cc1 (stereo not given),102%
7,CC(C)C[C@@H](CN1CCCC1CN1C(=S)NC[C@@H]1Cc1ccc(O)cc1)N1C[C@H](Cc2ccc(O)cc2)N(CCc2ccccc2)C1=S (stereo not given in full),101%
8,CS(=O)(=O)Nc1ccc(-c2cnc3cccnn23)cc1,102%
9,O=C(/C=C/c1cccc([N+](=O)[O-])c1)NC(=S)Nc1ccc(CN2CCOCC2)cc1,112%
10,COc1ccc2ncn(-c3ccccc3)c2c1,101%
11,C/C(=N\Nc1cc(N2CCOCC2)ncn1)c1cccc([N+](=O)[O-])c1,95.3%
12,CCOc1ccc(C(C(=O)NCC2CCCO2)N(Cc2cccs2)C(=O)c2snc(C(N)=O)c2N)cc1 (stereo not given),92.5%
13,CC(=O)Nc1ccc(NC(=O)COC(=O)c2c3c(nc4ccccc24)CCN(Cc2ccccc2)C3)cc1,89.8%
14,COc1ccc(CNc2nn3c(-c4cccc(C(=O)N(C)C)c4)cnc3s2)cc1,104%
15,C=C1C(=O)OC2CC1C(O)CC(C)=CCCC(C)=CC(O)CC2C (stereo not given),110%
16,NC1(C(=O)O)CSSC1,103%
17,O=C(Nc1ccc(OCC(=O)N2CCOCC2)cc1)c1cncc(Br)c1,98.9%
18,COc1ccc(-c2cnc3c(NC=O)cc(-c4ccccc4OC)cn23)cc1OC,102%
19,O=C(Nc1ccc(Cl)cc1)c1nc[nH]c1C(=O)NCCCCNC(=O)c1[nH]cnc1C(=O)Nc1ccc(Cl)cc1,105%
20,CC1(O)CC(c2ccc(Cl)cc2)=NN1C(=O)c1ccc(Cl)cc1 (stereo not given),78.5%
